These results are taken from PubChem BioAssay.

The nature of experiment [1]: P. berghei load reduction in hepatocytes – cell-based, HepG2, luciferase luminescence, HepG2 viability, primary screen (AID 624349; in the data active = parasite load remaining mostly below about 12%, no sharp cut-off; inactive = mostly above about 10%;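 note: 100% = mean of DMSO negative control wells on the same plate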). The note with it: P. berghei liver stage in HepG2, luciferase luminescence, concentration not given here; parasite load remaining: stronger effect = lower value; viability: measured here: HepG2 viability without parasites.
A short description of experiment [2]: signal quenchers or enhancers, Cy5 substrate/SSB – biochemical, NIH Clinical Collection, E. coli SSB, artefact control for HCV NS3 helicase inhibitor project (AID 743268; call rule not given here). The note with it: Cy5-oligo bound E. coli SSB, fluorescence interference.
In experiment [3] the test system is Hepatitis C virus NS3 helicase. Nature of the experiment: blockers of NS3h binding to DNA – biochemical, fluorescence polarization, NIH Clinical Collection, primary screen (AID 743270; call rule not given here). The note with it: NS3 helicase binding to Cy5-dT15 DNA, stronger effect = higher value, concentration not given here.
The target of experiment [4] is Single-stranded DNA-binding protein (Escherichia coli (strain K12)) (UniProt P0AGE0). Nature of the experiment: SSB-ssDNA binding inhibitors – biochemical, fluorescence polarization, NIH Clinical Collection, counter-screen for HCV NS3 helicase inhibitor project (AID 743271; in the data active = inhibition above about 28%). The note with it: E. coli SSB-DNA binding, stronger effect = higher value, concentration not given here. On the technique in general: Polarisation of emitted light reports the rotation of a fluorescent probe.

Experiment [5] in a line: compounds distorting NS3 helicase fluorescence signal – biochemical, NIH Clinical Collection, artefact control for HCV NS3 helicase inhibitor project (AID 743272; call rule not given here;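 note: HCV NS3 helicase with a Cy5 labelled single stranded DNA probe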). To be noted: fluorescence interference counterscreen, HCV NS3 helicase assay; stronger effect = lower value. (The purpose of a counterscreen is to sort out artefacts and off-target activity.)
Experiment [6] in a line: modulation of C. elegans fzo-1 (AID 1259413; call rule not given here;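 note: fzo-1 mutant C. elegans worms in liquid wells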). To be noted: C. elegans fzo-1 modulator screen, mean read-out; stronger effect = higher value.
The nature of experiment [7]: EMT-state selective cytotoxicity in co-culture – imaging, PC-3E GFP, TEM4-18 mCherry, primary screen (AID 1345086;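 active = compounds killing one labelled cell type while sparing the other, by normalised counts and ratio limits, not self-fluorescent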;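 for all read-outs here: cells exposed to compound for 72 h before imaging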;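 for red/green cell ratio (normalised): normalised mesenchymal count divided by normalised epithelial count so high means epithelial killing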). To be noted: PC-3E GFP / TEM4-18 mCherry co-culture, imaging cell counts, at 1 µM; for red/green cell ratio (normalised): actives lie on both sides, counts scaled to control wells, 1 = unselective.
Experiment [8] can be described thus: MELAS cybrid and Rieske KO viability enhancers – cell-based, MELAS cybrids, Rieske KO mouse fibroblasts, CellTiter-Glo, primary screen (AID 1508586;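 active = mean z-score across replicates of 1.96 or higher in either the MELAS or the Rieske mutant cell line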;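 note: z relative to plate mean and SD of compound and empty wells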). To be noted: low glucose.
A further experiment has as its system F380Y. Nature of the experiment: BK channel mutant inhibitors and activators – cell-based, U2OS BacMam, thallium flux, beta subunits, selectivity assay, profiling panel (AID 1259406).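 Note: initial slope of Thallos dye fluorescence rise after thallium is added; log ratio against the mean of 0.3% DMSO vehicle wells on the same plate.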 To be noted: U2OS BacMam BK variants, at 30 µM.
The subject of a further experiment is F380Y/beta1. Described as above. To be noted: U2OS BacMam BK variants, at 30 µM.
The subject of a further experiment is F380Y/beta2Delta. Described as above. The note with it: U2OS BacMam BK variants, at 30 µM.
The test system of the next experiment is F380Y/beta4. The description is as above. To be noted: U2OS BacMam BK variants, at 30 µM.
Experiment [9] concerns the target Calcium-activated potassium channel subunit alpha-1 (Homo sapiens) + Leucine-rich repeat-containing protein 26 (Homo sapiens) (UniProt Q12791+Q2I0M4). The experiment is described as above. To be noted: U2OS BacMam BK variants, F380Y/Slo1WT/gamma1, at 30 µM.
For the next experiment, the system named is R275C. The description is as above. To be noted: U2OS BacMam BK variants, at 30 µM.
For the next experiment, the system named is R275C/beta1. The description is as above. The note with it: U2OS BacMam BK variants, at 30 µM.
For another experiment, the system named is R275C/beta2Delta. The description is as above. To be noted: U2OS BacMam BK variants, at 30 µM.
The next experiment concerns R275C/beta4. The experiment is described as above. To be noted: U2OS BacMam BK variants, at 30 µM.
The next experiment has as its system R275C/Slo1WT/beta2. The experiment is described as above. To be noted: U2OS BacMam BK variants, at 30 µM.
A short description of experiment [10]: viability loss with induced miR-34 in A549 – imaging, A549 dox-inducible miR-34, nuclei and caspase counts, primary screen (AID 1347080;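 active = compounds whose cell count with miR-34 switched on is under 0.7 times the count with it off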). The note with it: A549 miR-34 inducible, Hoechst nuclei count, 48 h.
Setting [11] is: measured here: epithelial PC-3E GFP cell survival.
Setting [12] is: measured here: mesenchymal TEM4-18 mCherry cell survival.
The mark [13] stands for this setting: MELAS cybrid survival, CellTiter-Glo 48 h, stronger effect = higher value.
[14] abbreviates: Rieske KO mouse fibroblast survival, CellTiter-Glo 72 h.

Values joined by “and” are separate entries in the source; they are usually repeats but may differ in a detail not shown here. Identical values can stand only once. Active and inactive are the calls of the source.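 Rule for the calls, unless noted: active = thallium flux through the channel raised or lowered by more than 3 SD from vehicle-only wells, actives on both sides; inactive = the rest.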 Non-standard residues stand in square brackets, D forms with d. Residues, ends and D or L forms follow the SMILES beside them. pGlu = O=C1CC[C@@H](C(=O)O)N1; Thz = O=C(O)[C@@H]1CSCN1

Calcium-activated potassium channel subunit alpha-1 (Homo sapiens) + Leucine-rich repeat-containing protein 26 (Homo sapiens), sequence (Q2I0M4 whole entry, looked up, one chain of several): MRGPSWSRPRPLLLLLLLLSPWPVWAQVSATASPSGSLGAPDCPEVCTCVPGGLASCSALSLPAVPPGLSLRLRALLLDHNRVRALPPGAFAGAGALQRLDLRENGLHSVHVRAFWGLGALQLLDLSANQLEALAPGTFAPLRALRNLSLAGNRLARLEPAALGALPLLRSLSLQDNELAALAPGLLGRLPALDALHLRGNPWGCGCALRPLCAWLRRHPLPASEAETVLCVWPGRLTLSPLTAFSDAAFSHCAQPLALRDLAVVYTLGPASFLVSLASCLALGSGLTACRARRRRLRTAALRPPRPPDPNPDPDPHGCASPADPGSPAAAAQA

What is called viability is a read-out of living cells in per cent, often relative to untreated cells. By inhibition is commonly meant the relative decrease from the control value, in per cent. With `O=C1CC[C@@H](C(=O)N2CSC[C@H]2C(=O)O)N1` ([pGlu]-[Thz]-OH), in [1], the parasite load remaining is 123% (inactive). The viability in experiment [1] amounted to 115%. Moreover, the fluorescence ratio in [2] was 1 (inactive); in [5], 0.96 (inactive). Further, the results for the inhibition in experiment [3] and in [4] were 5.94% (inactive) and 3.75% (inactive), respectively. The mean signal in experiment [6] was 225 (inactive). Further, the red/green cell ratio (normalised) in experiment [7] is 0.96 (inactive). In addition, the normalised cell number in [7] (setting [11]) amounted to 0.97; in experiment [7] (setting [12]), 0.93. In addition, the z-score in [8] (setting [13]) was 0.585 (inactive); in experiment [8] (setting [14]), -0.48. Also, the log fold change Tl+ flux with F380Y is -0.0365 (inactive); in the experiment with F380Y/beta1, 0.0192 (inactive); with F380Y/beta2Delta, 0.00122 (inactive); in the experiment on F380Y/beta4, 0.0189 (inactive); in experiment [9], -0.0423 (inactive); in the experiment on R275C it was -0.0391 (inactive). Further, the log fold change Tl+ flux is -0.0174 (inactive) in the experiment with R275C/beta1, -0.0226 (inactive) in the experiment on R275C/beta2Delta, -0.00158 (inactive) in the experiment on R275C/beta4 and -0.0454 (inactive) with R275C/Slo1WT/beta2.
Take `CSc1nc2cc(Oc3cccc(Cl)c3Cl)c(Cl)cc2[nH]1`: the parasite load remaining in [1] is 14.4% (inactive). Also, the viability in [1] came to 78.3%. In addition, the fluorescence ratio in [2] is 0.98 (inactive); in [5] it was 0.96 (inactive). The inhibition in [3] was 5.94% (inactive); in experiment [4] it was 3.75% (inactive). Besides, the mean signal in [6] was 206 (inactive). The red/green cell ratio (normalised) in [7] is 0.82 (inactive). In addition, the normalised cell number in experiment [7] (setting [11]) came out at 1.26; in [7] (setting [12]), 1.03. The fold change in experiment [10] (stronger effect = lower value, cell number ratio, induced over uninduced) is 0.963 (inactive) and 0.988 (inactive); in experiment [10] (measured here: relative caspase fold change +Dox/-Dox) it was 1.31 and 0.403. The cell count was 5860 and 7990 in experiment [10] (measured here: total cells with miR-34 induction, stronger effect = lower value); 6080 and 8080 in [10] (measured here: total cells without miR-34 induction). Further, the z-score in experiment [8] (setting [13]) was -0.167 (inactive) and -0.17 (inactive); in experiment [8] (setting [14]) it was -0.137 and -0.629. Besides, the log fold change Tl+ flux was -0.0619 (inactive) with F380Y; 0.0498 (inactive) in the experiment with F380Y/beta1; -0.03 (inactive) in the experiment with F380Y/beta2Delta; 0.0138 (inactive) in the experiment on F380Y/beta4; -0.000443 (inactive) in experiment [9]; 0.0179 (inactive) with R275C. In addition, the log fold change Tl+ flux in the experiment on R275C/beta1 was 0.416 (active); in the experiment on R275C/beta2Delta, 0.248 (active); with R275C/beta4 it was 0.0585 (inactive); in the experiment on R275C/Slo1WT/beta2, 0.0178 (inactive).
For `CC(C)NCC(O)c1ccc(NS(C)(=O)=O)cc1` (stereo not drawn), the fluorescence ratio is 1.06 (inactive) in experiment [2] and 0.98 (inactive) in experiment [5]. The values for the inhibition in experiment [3] and in [4] were 1.19% (inactive) and -3.95% (inactive), respectively. For the same compound, the mean signal in [6] is 233 (inactive). Moreover, in [7], the red/green cell ratio (normalised) is 0.8 (inactive). The normalised cell number came to 1.21 in [7] (setting [11]) and 0.97 in experiment [7] (setting [12]). Besides, the z-score in experiment [8] (setting [13]) is -0.308 (inactive) and -0.43 (inactive) and 0.386 (inactive); in [8] (setting [14]), 0.759 and -0.504 and 0.277. Besides, the log fold change Tl+ flux with F380Y was 0.0283 (inactive); in the experiment with F380Y/beta1 it was -0.0363 (inactive); in the experiment on F380Y/beta2Delta, 0.0277 (inactive); in the experiment with F380Y/beta4 it was 0.0134 (inactive); in experiment [9], -0.004 (inactive); in the experiment with R275C, -0.065 (inactive). The log fold change Tl+ flux with R275C/beta1 was -0.000905 (inactive); in the experiment with R275C/beta2Delta it was -0.0581 (inactive); with R275C/beta4, 0.0206 (inactive); in the experiment on R275C/Slo1WT/beta2 it was 0.0082 (inactive).
